According to PMC7862700, “An all-to-all approach to the identification of sequence-specific readers for epigenetic DNA modifications on cytosine”:

How the values were obtained:
Experiment in all cases: DAPPL (digital affinity profiling via proximity ligation, sequencing); 10 mM Tris-HCl pH 7.5, 50 mM NaCl, 1 mM DTT, 4% glycerol, room temperature, 30 min; GST-TFs on glutathione beads, 16-mer random dsDNA library, 0.1% formaldehyde crosslink after washing; high values mean tight binding
Conditions in all cases: protein: recombinant; tags: N-terminal GST; dsDNA, one strand shown
FEV = target: T1, FEV (Homo sapiens, UniProt Q99581 1-238)
T1 sequence: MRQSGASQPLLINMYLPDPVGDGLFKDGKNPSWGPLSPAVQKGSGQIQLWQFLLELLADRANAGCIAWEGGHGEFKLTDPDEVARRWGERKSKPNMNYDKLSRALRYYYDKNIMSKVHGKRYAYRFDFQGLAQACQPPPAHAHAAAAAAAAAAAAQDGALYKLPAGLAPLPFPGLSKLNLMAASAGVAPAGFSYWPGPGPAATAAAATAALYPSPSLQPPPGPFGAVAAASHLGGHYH
Method in brief: (§1)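 A tag-only sample was pooled with DNA-barcoded human transcription factors that had been expressed in yeast as GST fusions and captured on glutathione beads. The pools were incubated for 30 min at room temperature with 200 nmole of a random double-stranded 16-mer DNA library in Tris/NaCl/DTT/glycerol buffer, then washed, crosslinked with 0.1% formaldehyde, proximity-ligated (BsaI/T4 ligase, 1 h, 37 °C), PCR-amplified and sequenced on an Illumina NextSeq500. Binding signal is each hexamer's read frequency for a factor divided by its frequency for the tag-only sample.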

ETV5 = ETV5 (Homo sapiens, UniProt P41161 1-510)
Chain of ETV5 (P41161 whole entry): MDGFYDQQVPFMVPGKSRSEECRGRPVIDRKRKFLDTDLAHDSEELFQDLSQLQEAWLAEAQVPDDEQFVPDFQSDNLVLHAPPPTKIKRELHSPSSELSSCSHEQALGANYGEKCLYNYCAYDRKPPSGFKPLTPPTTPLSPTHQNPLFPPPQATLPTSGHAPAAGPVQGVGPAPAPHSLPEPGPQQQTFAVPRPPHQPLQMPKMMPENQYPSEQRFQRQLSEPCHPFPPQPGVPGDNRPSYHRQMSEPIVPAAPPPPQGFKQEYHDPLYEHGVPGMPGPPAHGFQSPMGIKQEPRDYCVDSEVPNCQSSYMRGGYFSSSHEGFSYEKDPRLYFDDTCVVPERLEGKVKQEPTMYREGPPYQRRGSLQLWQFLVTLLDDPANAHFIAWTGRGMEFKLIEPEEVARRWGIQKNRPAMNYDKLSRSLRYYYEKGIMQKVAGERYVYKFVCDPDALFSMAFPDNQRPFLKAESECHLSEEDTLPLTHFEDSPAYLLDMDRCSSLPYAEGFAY
Method in brief: as §1

SPIC = target: T2, SPIC (Homo sapiens, UniProt Q8N5J4 1-248)
T2 sequence: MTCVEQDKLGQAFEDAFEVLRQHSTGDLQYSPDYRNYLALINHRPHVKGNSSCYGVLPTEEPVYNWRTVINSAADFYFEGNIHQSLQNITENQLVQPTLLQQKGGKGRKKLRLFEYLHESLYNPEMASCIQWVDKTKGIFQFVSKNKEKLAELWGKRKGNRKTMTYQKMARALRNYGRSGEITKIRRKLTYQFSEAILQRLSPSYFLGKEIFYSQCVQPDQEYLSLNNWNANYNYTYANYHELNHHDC
Method in brief: as §1

ELF4 = ELF4 (Homo sapiens, UniProt Q99607 1-663)
Chain of ELF4 (Q99607 whole entry): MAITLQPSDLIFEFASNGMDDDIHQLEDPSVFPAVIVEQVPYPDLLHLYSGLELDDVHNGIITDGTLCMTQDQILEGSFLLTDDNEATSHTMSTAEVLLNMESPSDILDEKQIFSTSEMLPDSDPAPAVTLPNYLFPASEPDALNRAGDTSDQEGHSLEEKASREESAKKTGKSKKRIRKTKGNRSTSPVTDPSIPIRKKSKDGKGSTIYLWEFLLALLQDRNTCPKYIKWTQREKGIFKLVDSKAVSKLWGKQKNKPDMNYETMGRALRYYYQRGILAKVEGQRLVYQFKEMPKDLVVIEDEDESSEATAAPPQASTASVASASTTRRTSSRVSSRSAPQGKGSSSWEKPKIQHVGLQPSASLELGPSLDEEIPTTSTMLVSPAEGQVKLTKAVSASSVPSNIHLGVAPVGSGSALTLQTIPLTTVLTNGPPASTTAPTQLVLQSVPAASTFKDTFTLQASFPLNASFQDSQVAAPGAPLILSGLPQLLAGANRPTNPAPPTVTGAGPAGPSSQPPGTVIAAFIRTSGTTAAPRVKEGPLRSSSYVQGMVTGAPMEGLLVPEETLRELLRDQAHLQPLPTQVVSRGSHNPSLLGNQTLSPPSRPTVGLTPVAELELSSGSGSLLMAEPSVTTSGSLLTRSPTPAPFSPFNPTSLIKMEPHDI
Method in brief: as §1

ELK4 = target: T3, ELK4 (Homo sapiens, UniProt P28324-2 1-405)
T3 sequence: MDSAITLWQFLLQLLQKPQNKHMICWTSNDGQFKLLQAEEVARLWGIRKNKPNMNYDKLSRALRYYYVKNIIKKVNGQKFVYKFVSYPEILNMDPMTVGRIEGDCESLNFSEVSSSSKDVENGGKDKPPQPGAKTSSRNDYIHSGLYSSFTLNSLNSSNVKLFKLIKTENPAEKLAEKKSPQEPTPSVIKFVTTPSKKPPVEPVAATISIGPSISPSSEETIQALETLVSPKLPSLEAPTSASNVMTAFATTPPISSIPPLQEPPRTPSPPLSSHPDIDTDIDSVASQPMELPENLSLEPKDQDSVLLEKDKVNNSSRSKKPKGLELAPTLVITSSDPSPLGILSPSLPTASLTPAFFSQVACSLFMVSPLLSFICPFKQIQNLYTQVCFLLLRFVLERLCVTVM
Method in brief: as §1

ETV2 = target: T4, ETV2 (Homo sapiens, UniProt O00321 1-342)
T4 sequence: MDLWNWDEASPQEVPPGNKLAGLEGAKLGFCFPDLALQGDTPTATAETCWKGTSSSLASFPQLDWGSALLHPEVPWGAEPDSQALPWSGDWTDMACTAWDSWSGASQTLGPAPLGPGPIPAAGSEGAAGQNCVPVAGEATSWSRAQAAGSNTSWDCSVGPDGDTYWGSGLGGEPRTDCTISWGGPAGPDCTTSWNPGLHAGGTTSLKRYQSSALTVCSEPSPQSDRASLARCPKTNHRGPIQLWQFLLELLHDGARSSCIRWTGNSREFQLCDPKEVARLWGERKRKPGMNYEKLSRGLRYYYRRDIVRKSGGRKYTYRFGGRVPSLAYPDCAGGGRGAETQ
Method in brief: as §1

ELF3 = target: T5, ELF3 (Homo sapiens, UniProt P78545 1-371)
T5 sequence: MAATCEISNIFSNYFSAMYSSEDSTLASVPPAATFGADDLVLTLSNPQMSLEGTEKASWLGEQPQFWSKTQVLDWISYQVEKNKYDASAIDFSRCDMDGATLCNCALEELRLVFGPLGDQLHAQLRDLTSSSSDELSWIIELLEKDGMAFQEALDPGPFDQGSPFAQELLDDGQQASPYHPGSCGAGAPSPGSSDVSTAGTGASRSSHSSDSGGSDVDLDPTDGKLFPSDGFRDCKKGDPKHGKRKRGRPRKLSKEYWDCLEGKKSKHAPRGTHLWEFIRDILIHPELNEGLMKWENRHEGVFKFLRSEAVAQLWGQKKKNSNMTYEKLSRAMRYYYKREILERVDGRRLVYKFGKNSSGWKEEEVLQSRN
Method in brief: as §1

ETV1 = ETV1 (Homo sapiens, UniProt P50549 1-477)
Chain of ETV1 (P50549 whole entry): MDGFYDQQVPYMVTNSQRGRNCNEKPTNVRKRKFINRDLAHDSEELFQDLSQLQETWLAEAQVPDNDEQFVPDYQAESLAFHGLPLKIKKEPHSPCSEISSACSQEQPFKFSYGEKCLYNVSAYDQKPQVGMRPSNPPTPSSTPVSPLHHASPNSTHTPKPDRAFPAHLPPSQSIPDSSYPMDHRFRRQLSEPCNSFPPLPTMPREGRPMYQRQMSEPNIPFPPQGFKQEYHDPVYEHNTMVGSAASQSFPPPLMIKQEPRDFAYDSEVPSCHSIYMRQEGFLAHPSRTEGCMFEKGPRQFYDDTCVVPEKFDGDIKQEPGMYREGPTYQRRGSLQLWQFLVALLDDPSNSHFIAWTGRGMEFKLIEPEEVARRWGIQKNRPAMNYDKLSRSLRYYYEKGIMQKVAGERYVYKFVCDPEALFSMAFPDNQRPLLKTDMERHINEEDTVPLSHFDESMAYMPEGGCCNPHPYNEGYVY
Method in brief: as §1

ERF = target: T6, ERF (Homo sapiens, UniProt P50548 1-548)
T6 sequence: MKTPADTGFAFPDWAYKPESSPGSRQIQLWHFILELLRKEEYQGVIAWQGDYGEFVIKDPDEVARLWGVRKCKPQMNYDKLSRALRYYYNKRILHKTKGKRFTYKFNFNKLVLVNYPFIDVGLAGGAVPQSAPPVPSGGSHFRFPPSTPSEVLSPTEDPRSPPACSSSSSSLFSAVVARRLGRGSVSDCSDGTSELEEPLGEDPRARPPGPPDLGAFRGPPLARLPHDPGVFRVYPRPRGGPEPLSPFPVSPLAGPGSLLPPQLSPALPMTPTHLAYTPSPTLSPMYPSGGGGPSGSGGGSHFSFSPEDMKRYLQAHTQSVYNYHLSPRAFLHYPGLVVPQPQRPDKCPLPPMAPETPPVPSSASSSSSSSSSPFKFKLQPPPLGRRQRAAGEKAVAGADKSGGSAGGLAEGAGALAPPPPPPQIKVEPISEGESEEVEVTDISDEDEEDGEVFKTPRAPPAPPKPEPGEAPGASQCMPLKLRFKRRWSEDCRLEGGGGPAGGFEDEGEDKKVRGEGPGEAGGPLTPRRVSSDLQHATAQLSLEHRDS
Method in brief: as §1

ETV3L = target: T7, ETV3L (Homo sapiens, UniProt Q6ZN32 1-361)
T7 sequence: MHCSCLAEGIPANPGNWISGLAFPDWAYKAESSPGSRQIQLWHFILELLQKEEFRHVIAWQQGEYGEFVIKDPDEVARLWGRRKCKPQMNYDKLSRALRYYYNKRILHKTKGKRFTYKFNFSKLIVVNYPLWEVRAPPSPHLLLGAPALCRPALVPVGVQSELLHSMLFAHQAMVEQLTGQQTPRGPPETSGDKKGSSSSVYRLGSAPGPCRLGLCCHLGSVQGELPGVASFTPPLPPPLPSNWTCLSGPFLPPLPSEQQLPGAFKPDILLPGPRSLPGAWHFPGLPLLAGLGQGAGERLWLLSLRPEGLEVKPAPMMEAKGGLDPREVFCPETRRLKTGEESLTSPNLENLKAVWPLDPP
Method in brief: as §1

ETS2 = target: T8, ETS2 (Homo sapiens, UniProt P15036 1-469)
T8 sequence: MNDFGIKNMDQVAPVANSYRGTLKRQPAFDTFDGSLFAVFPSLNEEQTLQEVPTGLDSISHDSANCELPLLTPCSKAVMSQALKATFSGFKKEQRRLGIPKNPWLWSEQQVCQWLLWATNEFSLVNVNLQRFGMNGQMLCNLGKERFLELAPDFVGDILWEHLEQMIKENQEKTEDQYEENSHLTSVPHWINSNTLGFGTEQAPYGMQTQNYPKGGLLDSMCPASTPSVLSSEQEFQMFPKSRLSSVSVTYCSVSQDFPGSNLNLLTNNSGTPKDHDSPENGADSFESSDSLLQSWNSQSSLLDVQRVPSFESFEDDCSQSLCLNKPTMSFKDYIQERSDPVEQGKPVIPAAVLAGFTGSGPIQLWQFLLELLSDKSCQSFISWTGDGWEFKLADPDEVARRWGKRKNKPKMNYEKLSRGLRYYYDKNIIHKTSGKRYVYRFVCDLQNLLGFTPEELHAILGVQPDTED
Method in brief: as §1

SPDEF = target: T9, SPDEF (Homo sapiens, UniProt O95238 1-335)
T9 sequence: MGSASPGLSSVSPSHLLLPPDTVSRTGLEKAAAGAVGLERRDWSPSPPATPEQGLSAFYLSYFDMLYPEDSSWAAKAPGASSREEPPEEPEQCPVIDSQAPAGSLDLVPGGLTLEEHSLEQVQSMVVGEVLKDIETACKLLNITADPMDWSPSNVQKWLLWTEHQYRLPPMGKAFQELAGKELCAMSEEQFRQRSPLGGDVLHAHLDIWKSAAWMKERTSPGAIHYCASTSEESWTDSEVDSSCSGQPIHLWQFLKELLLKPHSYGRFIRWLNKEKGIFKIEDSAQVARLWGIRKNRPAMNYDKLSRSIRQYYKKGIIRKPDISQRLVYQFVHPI
Method in brief: as §1

ETV7 = target: T10, ETV7 (Homo sapiens, UniProt Q9Y603 1-341)
T10 sequence: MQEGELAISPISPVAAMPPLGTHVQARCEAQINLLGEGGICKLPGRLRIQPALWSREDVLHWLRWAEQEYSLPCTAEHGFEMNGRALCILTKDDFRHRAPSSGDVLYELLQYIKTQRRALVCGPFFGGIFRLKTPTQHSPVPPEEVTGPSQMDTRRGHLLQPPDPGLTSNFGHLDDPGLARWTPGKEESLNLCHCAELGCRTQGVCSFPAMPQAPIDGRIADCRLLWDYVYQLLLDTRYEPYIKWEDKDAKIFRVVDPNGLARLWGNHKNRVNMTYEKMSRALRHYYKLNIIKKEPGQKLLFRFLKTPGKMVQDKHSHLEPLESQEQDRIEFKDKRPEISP
Method in brief: as §1

ELF5 = target: T11, ELF5 (Homo sapiens, UniProt Q9UKW6-2 1-255)
T11 sequence: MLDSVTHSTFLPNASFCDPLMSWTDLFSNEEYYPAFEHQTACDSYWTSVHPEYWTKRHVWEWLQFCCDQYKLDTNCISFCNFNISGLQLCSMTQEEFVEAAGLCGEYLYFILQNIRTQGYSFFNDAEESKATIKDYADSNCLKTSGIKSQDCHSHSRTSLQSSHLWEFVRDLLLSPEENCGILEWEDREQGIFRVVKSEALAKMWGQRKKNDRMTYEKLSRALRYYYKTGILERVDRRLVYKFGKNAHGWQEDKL
Method in brief: as §1

ETV3 = target: T12, ETV3 (Homo sapiens, UniProt P41162-2 1-143)
T12 sequence: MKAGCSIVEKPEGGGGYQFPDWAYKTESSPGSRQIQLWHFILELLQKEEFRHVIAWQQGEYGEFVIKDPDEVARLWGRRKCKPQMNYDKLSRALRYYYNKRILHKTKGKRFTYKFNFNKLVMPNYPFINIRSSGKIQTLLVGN
Method in brief: as §1

ETV6 = ETV6 (Homo sapiens, UniProt P41212 1-452)
Chain of ETV6 (P41212 whole entry): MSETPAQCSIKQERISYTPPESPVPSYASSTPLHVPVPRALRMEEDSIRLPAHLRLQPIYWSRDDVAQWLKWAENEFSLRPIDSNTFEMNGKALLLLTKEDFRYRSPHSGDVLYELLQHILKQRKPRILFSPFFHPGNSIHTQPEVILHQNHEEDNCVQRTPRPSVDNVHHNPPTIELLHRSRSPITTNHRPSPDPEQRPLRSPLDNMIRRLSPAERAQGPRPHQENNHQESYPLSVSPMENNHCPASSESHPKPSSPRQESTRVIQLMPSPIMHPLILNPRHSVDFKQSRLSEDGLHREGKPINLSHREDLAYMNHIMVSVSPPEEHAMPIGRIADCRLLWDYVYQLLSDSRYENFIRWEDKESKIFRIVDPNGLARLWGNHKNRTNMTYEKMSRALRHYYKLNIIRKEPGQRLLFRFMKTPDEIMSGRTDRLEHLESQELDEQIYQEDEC
Method in brief: as §1

Row | Sequence | binding signal (FEV) | binding signal (ETV5) | binding signal (SPIC) | binding signal (ELF4) | binding signal (ELK4) | binding signal (ETV2) | binding signal (ELF3) | binding signal (ETV1) | binding signal (ERF) | binding signal (ETV3L) | binding signal (ETS2) | binding signal (SPDEF) | binding signal (ETV7) | binding signal (ELF5) | binding signal (ETV3) | binding signal (ETV6)
1 | AGTGGC | 1.43 fold enrichment (6-mer frequency, TF over GST control) | 1.24 fold enrichment (6-mer frequency, TF over GST control) | 1.16 fold enrichment (6-mer frequency, TF over GST control) | 1.19 fold enrichment (6-mer frequency, TF over GST control) | 1.24 fold enrichment (6-mer frequency, TF over GST control) | 1.18 fold enrichment (6-mer frequency, TF over GST control) | 1.36 fold enrichment (6-mer frequency, TF over GST control) | 1.16 fold enrichment (6-mer frequency, TF over GST control) | 1.27 fold enrichment (6-mer frequency, TF over GST control) | 1.15 fold enrichment (6-mer frequency, TF over GST control) | 1.22 fold enrichment (6-mer frequency, TF over GST control) | 1.1 fold enrichment (6-mer frequency, TF over GST control) | 1.11 fold enrichment (6-mer frequency, TF over GST control) | 1.22 fold enrichment (6-mer frequency, TF over GST control) | 1.27 fold enrichment (6-mer frequency, TF over GST control) | 1.27 fold enrichment (6-mer frequency, TF over GST control)
2 | CACTCA | 1.16 fold enrichment (6-mer frequency, TF over GST control) | 1.09 fold enrichment (6-mer frequency, TF over GST control) | 1.3 fold enrichment (6-mer frequency, TF over GST control) | 1.18 fold enrichment (6-mer frequency, TF over GST control) | 1.17 fold enrichment (6-mer frequency, TF over GST control) | 1.27 fold enrichment (6-mer frequency, TF over GST control) | 1.17 fold enrichment (6-mer frequency, TF over GST control) | 1.1 fold enrichment (6-mer frequency, TF over GST control) | 1.2 fold enrichment (6-mer frequency, TF over GST control) | 1.11 fold enrichment (6-mer frequency, TF over GST control) | 1.16 fold enrichment (6-mer frequency, TF over GST control) | 1.14 fold enrichment (6-mer frequency, TF over GST control) | 1.21 fold enrichment (6-mer frequency, TF over GST control) | 1.12 fold enrichment (6-mer frequency, TF over GST control) | 1.09 fold enrichment (6-mer frequency, TF over GST control) | 1.14 fold enrichment (6-mer frequency, TF over GST control)
